Of roughly 7,900 targets only a part is listed; those with a hit were picked by preference. About 0.6% of all pairs of compound and target were hits.
compound: C1CCN(C1)C(=O)NC2=CC=CC(=C2)NC3=NC=C(C(=N3)NCCC4=CN=CN4)Br; assay: log2 fold change, soluble protein after heating vs DMSO (PISA); higher = thermal stabilisation; K562 cells, 10 uM, 30 min; active = over 0.2 and 3.5 SD of the protein, either way, in both replicates (recomputed)
Method in brief: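 K562 cells at 2×10^6 cells/mL were exposed to 10 μM compound for 30 min, then aliquots were heated for 3 min across 48°C-58°C, pooled, and extracted in PBS containing 0.5% NP-40 at 4°C. The supernatant after 21,000xg for 90 min was taken as soluble protein and measured by TMTpro 16plex LC-MS/MS with channel sums equalised. Thermal stability is reported relative to control samples, with values from duplicates. Fold changes are given on a log2 scale.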

UniProt Q6UX04, sequence (Q6UX04 whole entry, looked up): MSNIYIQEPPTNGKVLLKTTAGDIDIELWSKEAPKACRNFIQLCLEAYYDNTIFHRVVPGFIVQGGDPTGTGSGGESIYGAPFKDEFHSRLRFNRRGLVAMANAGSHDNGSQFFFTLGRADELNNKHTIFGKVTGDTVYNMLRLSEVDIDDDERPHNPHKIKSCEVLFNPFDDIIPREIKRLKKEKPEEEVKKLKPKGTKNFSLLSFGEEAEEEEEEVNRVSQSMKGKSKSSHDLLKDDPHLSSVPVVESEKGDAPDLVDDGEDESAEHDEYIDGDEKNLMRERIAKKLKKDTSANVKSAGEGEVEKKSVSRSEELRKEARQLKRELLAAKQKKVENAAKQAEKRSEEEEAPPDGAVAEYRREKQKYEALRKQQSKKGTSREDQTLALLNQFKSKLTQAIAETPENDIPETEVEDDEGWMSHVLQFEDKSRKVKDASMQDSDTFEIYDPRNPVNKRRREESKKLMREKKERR
UniProt Q9NXW2, sequence (Q9NXW2 whole entry, looked up): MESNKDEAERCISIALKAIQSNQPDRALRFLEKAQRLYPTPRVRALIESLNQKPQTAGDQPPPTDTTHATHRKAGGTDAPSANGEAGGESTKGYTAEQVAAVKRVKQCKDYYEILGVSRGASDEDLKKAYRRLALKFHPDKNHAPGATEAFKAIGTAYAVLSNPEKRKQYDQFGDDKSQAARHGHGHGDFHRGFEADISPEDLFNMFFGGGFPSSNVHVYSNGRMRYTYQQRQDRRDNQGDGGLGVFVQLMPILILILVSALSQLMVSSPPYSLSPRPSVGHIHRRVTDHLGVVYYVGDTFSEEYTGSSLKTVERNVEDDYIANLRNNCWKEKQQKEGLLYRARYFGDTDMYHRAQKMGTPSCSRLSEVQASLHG
UniProt P29692, sequence (P29692 whole entry, looked up): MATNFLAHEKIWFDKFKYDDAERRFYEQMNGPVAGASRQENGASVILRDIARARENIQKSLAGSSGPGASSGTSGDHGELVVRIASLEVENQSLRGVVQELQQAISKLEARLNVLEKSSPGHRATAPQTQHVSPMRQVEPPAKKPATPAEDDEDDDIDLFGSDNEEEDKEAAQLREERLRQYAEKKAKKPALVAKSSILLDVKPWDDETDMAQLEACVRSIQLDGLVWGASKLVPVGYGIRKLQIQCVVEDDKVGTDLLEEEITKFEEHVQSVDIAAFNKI
UniProt Q9NQI0, sequence (Q9NQI0 whole entry, looked up): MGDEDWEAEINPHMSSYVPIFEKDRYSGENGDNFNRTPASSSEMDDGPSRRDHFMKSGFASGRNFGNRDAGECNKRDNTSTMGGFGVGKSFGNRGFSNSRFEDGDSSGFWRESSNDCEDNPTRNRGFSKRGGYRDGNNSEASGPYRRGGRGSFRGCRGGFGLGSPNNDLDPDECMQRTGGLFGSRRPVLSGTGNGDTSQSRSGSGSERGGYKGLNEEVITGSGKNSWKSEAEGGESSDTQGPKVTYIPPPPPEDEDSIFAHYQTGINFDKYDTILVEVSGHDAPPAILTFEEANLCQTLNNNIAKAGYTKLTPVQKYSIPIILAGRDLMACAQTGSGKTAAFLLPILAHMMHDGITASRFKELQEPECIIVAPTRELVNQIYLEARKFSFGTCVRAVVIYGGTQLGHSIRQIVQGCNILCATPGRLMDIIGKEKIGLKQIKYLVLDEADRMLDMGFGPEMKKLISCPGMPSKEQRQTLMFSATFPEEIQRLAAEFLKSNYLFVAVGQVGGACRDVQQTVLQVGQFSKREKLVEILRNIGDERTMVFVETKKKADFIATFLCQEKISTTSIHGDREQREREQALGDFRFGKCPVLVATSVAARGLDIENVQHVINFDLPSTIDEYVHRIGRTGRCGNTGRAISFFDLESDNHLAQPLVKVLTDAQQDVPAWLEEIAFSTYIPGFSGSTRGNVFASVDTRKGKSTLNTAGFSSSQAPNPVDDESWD
UniProt Q96KP1, sequence (Q96KP1 whole entry, looked up): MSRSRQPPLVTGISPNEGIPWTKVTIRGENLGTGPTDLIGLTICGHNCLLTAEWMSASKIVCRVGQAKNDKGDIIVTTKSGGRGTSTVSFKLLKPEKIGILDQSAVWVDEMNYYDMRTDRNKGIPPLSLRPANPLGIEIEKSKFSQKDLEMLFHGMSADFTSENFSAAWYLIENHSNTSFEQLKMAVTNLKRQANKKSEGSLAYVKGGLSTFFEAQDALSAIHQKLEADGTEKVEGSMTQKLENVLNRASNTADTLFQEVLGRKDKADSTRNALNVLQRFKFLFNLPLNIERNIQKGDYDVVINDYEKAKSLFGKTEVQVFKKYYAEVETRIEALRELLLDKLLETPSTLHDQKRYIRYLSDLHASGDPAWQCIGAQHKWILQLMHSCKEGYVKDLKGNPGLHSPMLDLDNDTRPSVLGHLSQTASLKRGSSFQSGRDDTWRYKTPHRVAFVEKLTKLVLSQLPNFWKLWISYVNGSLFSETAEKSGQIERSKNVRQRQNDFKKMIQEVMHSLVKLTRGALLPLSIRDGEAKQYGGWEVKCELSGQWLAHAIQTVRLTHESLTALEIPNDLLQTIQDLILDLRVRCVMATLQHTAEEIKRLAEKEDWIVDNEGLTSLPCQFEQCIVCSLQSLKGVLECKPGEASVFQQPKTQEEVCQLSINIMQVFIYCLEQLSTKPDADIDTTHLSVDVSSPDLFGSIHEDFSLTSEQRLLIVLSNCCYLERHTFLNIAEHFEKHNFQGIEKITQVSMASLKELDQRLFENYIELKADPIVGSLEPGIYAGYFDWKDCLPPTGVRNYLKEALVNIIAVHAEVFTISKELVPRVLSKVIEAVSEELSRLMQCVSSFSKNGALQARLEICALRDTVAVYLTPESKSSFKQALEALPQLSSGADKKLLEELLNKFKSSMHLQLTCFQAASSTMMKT
UniProt Q0VG06, sequence (Q0VG06 whole entry, looked up): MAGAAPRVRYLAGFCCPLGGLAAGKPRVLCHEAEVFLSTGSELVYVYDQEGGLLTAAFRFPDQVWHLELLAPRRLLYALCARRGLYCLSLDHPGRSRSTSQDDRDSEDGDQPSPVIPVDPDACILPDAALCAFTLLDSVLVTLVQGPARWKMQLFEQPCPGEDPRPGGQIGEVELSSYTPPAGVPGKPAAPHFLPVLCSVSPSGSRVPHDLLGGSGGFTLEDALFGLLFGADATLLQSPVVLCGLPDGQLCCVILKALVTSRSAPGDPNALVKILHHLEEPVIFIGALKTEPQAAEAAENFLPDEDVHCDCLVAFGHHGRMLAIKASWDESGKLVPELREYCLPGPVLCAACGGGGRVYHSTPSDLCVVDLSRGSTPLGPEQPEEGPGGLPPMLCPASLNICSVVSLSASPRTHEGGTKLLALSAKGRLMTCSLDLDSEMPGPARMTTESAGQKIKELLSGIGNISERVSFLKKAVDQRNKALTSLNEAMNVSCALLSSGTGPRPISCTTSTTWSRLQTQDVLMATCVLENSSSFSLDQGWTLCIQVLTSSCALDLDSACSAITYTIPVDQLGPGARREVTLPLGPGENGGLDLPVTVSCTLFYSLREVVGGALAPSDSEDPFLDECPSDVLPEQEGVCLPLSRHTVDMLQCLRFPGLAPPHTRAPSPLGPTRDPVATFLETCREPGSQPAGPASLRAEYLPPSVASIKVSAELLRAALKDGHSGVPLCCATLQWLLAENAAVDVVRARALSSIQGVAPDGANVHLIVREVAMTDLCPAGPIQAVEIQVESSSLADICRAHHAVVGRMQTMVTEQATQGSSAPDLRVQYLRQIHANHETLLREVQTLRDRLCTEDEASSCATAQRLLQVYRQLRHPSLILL
UniProt Q9H4H8, sequence (Q9H4H8 whole entry, looked up): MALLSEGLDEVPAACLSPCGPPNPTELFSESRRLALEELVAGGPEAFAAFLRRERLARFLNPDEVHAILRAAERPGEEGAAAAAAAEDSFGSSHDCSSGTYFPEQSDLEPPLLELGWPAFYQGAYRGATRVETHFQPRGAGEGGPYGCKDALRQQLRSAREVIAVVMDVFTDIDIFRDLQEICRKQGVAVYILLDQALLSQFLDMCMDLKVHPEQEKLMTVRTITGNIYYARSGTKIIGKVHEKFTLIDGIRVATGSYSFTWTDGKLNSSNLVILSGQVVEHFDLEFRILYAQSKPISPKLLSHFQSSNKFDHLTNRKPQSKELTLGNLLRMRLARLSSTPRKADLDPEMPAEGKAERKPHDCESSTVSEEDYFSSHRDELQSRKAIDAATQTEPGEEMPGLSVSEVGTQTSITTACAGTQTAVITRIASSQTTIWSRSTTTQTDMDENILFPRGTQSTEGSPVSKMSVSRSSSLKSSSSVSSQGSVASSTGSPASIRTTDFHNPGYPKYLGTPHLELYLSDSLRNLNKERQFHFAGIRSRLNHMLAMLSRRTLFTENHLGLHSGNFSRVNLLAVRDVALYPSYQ
UniProt O43237, sequence (O43237 whole entry, looked up): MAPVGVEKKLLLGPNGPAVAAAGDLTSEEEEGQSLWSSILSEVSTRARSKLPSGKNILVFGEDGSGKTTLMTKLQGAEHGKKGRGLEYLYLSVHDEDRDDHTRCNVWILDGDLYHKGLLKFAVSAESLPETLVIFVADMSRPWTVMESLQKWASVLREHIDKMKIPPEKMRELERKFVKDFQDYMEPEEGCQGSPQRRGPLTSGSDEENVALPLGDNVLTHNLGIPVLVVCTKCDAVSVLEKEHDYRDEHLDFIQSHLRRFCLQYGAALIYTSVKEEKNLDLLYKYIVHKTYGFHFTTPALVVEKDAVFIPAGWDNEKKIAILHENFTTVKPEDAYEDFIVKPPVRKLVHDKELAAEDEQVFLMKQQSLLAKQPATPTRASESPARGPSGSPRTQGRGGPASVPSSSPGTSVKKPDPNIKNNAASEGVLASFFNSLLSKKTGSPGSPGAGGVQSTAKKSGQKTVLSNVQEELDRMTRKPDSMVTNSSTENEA
UniProt Q9NSI2, sequence (Q9NSI2 whole entry, looked up): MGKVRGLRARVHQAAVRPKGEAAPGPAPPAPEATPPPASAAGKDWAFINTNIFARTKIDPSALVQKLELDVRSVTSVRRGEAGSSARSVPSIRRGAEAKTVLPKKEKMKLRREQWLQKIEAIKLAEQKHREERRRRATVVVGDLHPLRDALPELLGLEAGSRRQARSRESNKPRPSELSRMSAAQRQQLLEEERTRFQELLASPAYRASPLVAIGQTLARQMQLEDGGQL

log2 fold change, inactive:
EOGT (UniProt Q5NDL2) 0.004
CUEDC2 (UniProt Q9H467) -0.071
DDX5 (UniProt P17844) -0.061
EIF4E2 (UniProt O60573) -0.032
ERLIN1 (UniProt O75477) 0.008
EEF1AKNMT (UniProt Q8N6R0) 0.023
EIF4A1 (UniProt P60842) -0.039
DCTPP1 (UniProt Q9H773) -0.021
DNAJB12 (UniProt Q9NXW2) 0.044
DDX4 (UniProt Q9NQI0) 0.053
EXOC2 (UniProt Q96KP1) -0.014
DMAC1 (UniProt Q96GE9) 0.008
EEA1 (UniProt Q15075) 0.009
DDX46 (UniProt Q7L014) -0.062
CYP51A1 (UniProt Q16850) 0.014
DCTN1 isoform 4 (UniProt Q14203) 0.046
CWC27 (UniProt Q6UX04) -0.086
DNAJC19 (UniProt Q96DA6) -0.012
DUS2 (UniProt Q9NX74) -0.028
ECH1 (UniProt Q13011) -0.028
DBT (UniProt P11182) -0.006
FAAP100 (UniProt Q0VG06) -0.122
FAM207A (UniProt Q9NSI2) -0.159
EEF1D isoform 2 (UniProt P29692) 0.048
DNAH11 (UniProt Q96DT5) 0.125
DAB2 (UniProt P98082) -0.156
DYNC1LI2 (UniProt O43237) 0.035
DNAJC7 (UniProt Q99615) 0.005
DLD (UniProt P09622) 0.031
DCAF10 (UniProt Q5QP82) 0.029
DCAF6 isoform 3 (UniProt Q58WW2) 0.042
FAM122A (UniProt Q96E09) 0.031
FAM83D (UniProt Q9H4H8) -0.071
DNAJB1 (UniProt P25685) -0.019
DNTTIP2 (UniProt Q5QJE6) -0.004
CTSL (UniProt P07711) -0.023
CTSV (UniProt O60911) 0.04
EDC3 (UniProt Q96F86) -0.195
EIF3J (UniProt O75822) 0.009
